Reference: PubChem BioAssay
Calls of active or inactive are those of the source.

Assay: budding yeast growth modifiers under rapamycin – strain BY4716, OD600, 96 h, primary screen (AID 1091); also: test concentration not given here
Conditions: S. cerevisiae BY4716 + rapamycin, higher = more signal, called active from +8 up or from −8 down

z-score, inactive:
CCOC(=O)C1=CCC(c2ccc(C#N)cc2)N(S(=O)(=O)c2ccc(C)cc2)C1 (stereo not given) 2.91
CCOC(=O)C1=C[C@@H](C(C)C)N(S(=O)(=O)c2ccc(C)cc2)[C@H]1c1ccc(C(C)C)cc1 0.612
CCOC(=O)C1=CCC(C(C)(C)C)N(S(=O)(=O)c2ccc(C)cc2)C1 (stereo not given) 1.66
CCCCC=C[C@@H](NC(=O)c1ccco1)c1ccccc1 1.92
CC(C)(C)N1CC=CC23O[C@@H]4C=CCOC(=O)[C@@H]4[C@H]2C(=O)N(CCCCCO)[C@@H]3C1=O (stereo not given in full) -0.177
O=C1C=CC(=O)[C@@H]2CC(COc3ccccc3)=C3[C@@H](CCc4ccccc4)OB(O)C[C@@H]3[C@H]12 0.203
Cc1ccccc1C(O)C1C=CC2C(=O)N(C)C(=O)C2N1N1CCCCC1 (stereo not given) -0.417
CCOC(=O)C[C@H]1[C@H](OC(=O)c2ccc(C(=O)c3ccccc3)cc2)[C@@H](NC(=O)C2CCCCC2)c2cc(OCCCO)ccc2N1C(=O)c1ccccc1 -0.155
Cc1ccc(S[C@]2(C(=O)NCC(C)C)CC(=O)N(Cc3ccccc3Cl)[C@@H]2c2ccc(CO)cc2)cc1 -0.0993
COc1cccc(C(=O)O[C@H]2CC[C@]3(C)C4=C(CCC3C2(C)C)[C@]2(C)CC[C@H]([C@H](C)CCCC(C)C)[C@@]2(C)CC4)c1 (stereo not given in full) -0.166
